These results are taken from PubChem BioAssay (NCI).

The nature of test [1]: NCI Yeast Anticancer Drug Screen. Data for the rad50 strain (AID 155).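 Further: 0% = growth of vehicle-only cultures of the same strain.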 The note with it: S. cerevisiae rad50 strain growth inhibition; at 50.0 µM; active compounds read high. The gist of the method: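 Readout: growth inhibition relative to vehicle-treated cultures. Compound exposure was carried out in a genetically defined yeast strain deficient in DNA damage repair.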
Test [2] in a line: NCI Yeast Anticancer Drug Screen. Data for the mec2-1 strain (AID 157). The note with it: S. cerevisiae mec2-1 strain, at 50.0 µM, active compounds read high. The method in brief:
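Readout is yeast growth inhibition, normalised to vehicle-treated controls, in the mec2-1 strain exposed to compound.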

Test [3] in a line: NCI Yeast Anticancer Drug Screen. Data for the sgs1 mgt1 strain (AID 161).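 Further: 0% = growth of cultures given vehicle only.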 The note with it: S. cerevisiae sgs1 mgt1 strain, at 50.0 µM, active compounds read high. The method in brief:
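Percent growth inhibition was derived by comparing compound-exposed mutant yeast with vehicle-exposed cultures. The strain carries alterations in DNA damage repair.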

Test [4] can be described thus: NCI Yeast Anticancer Drug Screen. Data for the cln2 rad14 strain (AID 165).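 Further: 0% = growth equal to vehicle treated cultures.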 The settings on record: S. cerevisiae cln2 rad14 strain, at 50.0 µM, active compounds read high. The method in brief: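 Relative to vehicle controls, growth inhibition of compound-treated cln2 rad14 yeast was recorded.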
Test [5] can be described thus: NCI Yeast Anticancer Drug Screen. Data for the bub3 strain (AID 167). The settings on record: S. cerevisiae bub3 mutant strain, at 50.0 µM, active compounds read high. The gist of the method:
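Readout: yeast growth inhibition, expressed relative to vehicle-only wells. The test organism is a mutant strain from a panel with lesions in DNA repair or checkpoint genes.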

Test [6] is described as follows: NCI Yeast Anticancer Drug Screen. Data for the mlh1 rad18 strain (AID 175). The note with it: S. cerevisiae mlh1 rad18 strain growth inhibition; at 50.0 µM; active compounds read high. The gist of the method:
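Test agents were incubated with a yeast strain of defined genotype (DNA damage repair defect). Inhibition of growth was derived by comparison with vehicle-exposed cultures.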

This is part of a sample that, as a whole, favours compounds with a hit. Of some 79,000 tested, about 15% had one in any assay. Unmarked numbers belong to inactive results. Calls of active or inactive are those of the source. No stated cut-off is given here; in the data, active means growth inhibition above about 70%; inactive means the rest.

As to `O=C(OCc1ccccc1CN1CCOCC1)c1ccc(Cl)cc1`, the growth inhibition is 42.1% in test [1]; 68.5% in test [2]; 75.7% (active) in test [3]; 84% (active) in test [4]; 87% (active) in test [5]; 74.8% (active) in test [6].

As to `COc1ccc2c(c1)OCCN(C)OC2c1ccccc1` (stereo unspecified), the growth inhibition in test [1] is -7.65%; in test [2] it was -4.6%; in test [3], -10.2%; in test [4] it was 0.5%; in test [5], 11.1%; in test [6] it was -1.5%.

For the molecule `Cc1cc(C)c2[nH]c(=O)c(Br)c(C)c2c1`, the growth inhibition in test [1] was 29.8%; in test [2], 11.8%; in test [3] it was 34.2%; in test [4] it was 22.1%; in test [5] it was 3.85%; in test [6] it was 19.4%.

With `C[N+](C)(N)Cc1csc(-c2ccc(Cl)cc2)n1`, the growth inhibition was -31.3% in test [1]; -39.3% in test [2]; -12.7% in test [3]; -8.1% in test [4]; -24.6% in test [5]; -10.5% in test [6].

`Cc1ccc(C2(C)NC(=S)N(NC(N)=S)C2=S)cc1` (stereo unspecified): the growth inhibition in test [1] was 32.3%; in test [2], 19.8%; in test [3] it was 7.15%; in test [4], 3.25%; in test [5], 4.65%; in test [6], 21.8%.

Regarding `Cn1nc(-c2ccccc2)c([N+](=O)[O-])c1NCc1ccccc1`, the growth inhibition is -0.8% in test [1]; -1.95% in test [2]; -4.4% in test [3]; -29.1% in test [4]; 6.4% in test [5]; 1.15% in test [6].

In the case of `CC1=C(O)/C(=C/C(C)CCC/C(C)=C/C=C/C(C)CCCc2ccoc2)OC1=O` (stereo unspecified), the growth inhibition in test [1] was 3.05%; in test [2] it was -4.65%; in test [3], 2.9%; in test [4] it was 23.8%; in test [5] it was 7.45%; in test [6], 3.1%.

In the case of `O=C(Nc1ccc(S(=O)(=O)N2CCCCC2)cc1)OC1CCCCCC1`, the growth inhibition is 10.1% in test [1]; 1.1% in test [2]; -8.5% in test [3]; 14.5% in test [4]; -4.05% in test [5]; 10.6% in test [6].

In the case of `CCOC(=O)C(=N\Nc1ccccc1Br)/C(C)=N\NC(N)=S`, the growth inhibition is 50% in test [1]; 19.6% in test [2]; 56.9% in test [3]; 14.7% in test [4]; 9.3% in test [5]; 33% in test [6].

In the case of `C=Cc1cc2c(cc1O)CC[C@@H]1[C@@H]2CC[C@]2(C)[C@@H](O)CC[C@@H]12`, the growth inhibition in test [1] was 17.4%; in test [2], 17.4%; in test [3], 36.8%; in test [4], 29.7%; in test [5], 22.9%; in test [6] it was 36.1%.

For `Cc1ccc(S(=O)(=O)N(CCOS(C)(=O)=O)CCOS(C)(=O)=O)cc1`, the growth inhibition in test [1] is 12.3%; in test [2], -13.2%; in test [3], -0.8%; in test [4], -2.1%; in test [5], 9.45%; in test [6], 5.25%.

For the molecule `NC(=O)CNC(=O)[C@@H]1CC(OCCC(=O)O)CN1C(=O)C1CCCN1C(=O)OCc1ccccc1` (stereo partly specified), the growth inhibition in test [1] is 0.05%; in test [2] it was -0.8%; in test [3], 1.8%; in test [4], 6.25%; in test [5] it was 1.3%; in test [6], 6.75%.

Take `CC(=O)OC/C=C1/CC[C@H]2[C@@H]3CCC4=CC(=O)CC[C@]4(C)[C@H]3[C@@H](O)C[C@]12C`: the growth inhibition in test [1] was 26.4%; in test [2] it was -4.25%; in test [3], 8.65%; in test [4], -31.4%; in test [5], 13.4%; in test [6] it was 26.9%.

For the molecule `CNC(=O)c1ccccc1CC(O)c1ccccc1` (stereo unspecified), the growth inhibition was -7.95% in test [1]; 0.65% in test [2]; 4.75% in test [3]; 6.75% in test [4]; 0.9% in test [5]; 8.95% in test [6].

Regarding `CCOC(=O)N1Cc2cc3ccc(OC)cc3nc2C1`, the growth inhibition is 6% in test [1]; -4.15% in test [2]; -21.1% in test [3]; -10% in test [4]; -24.4% in test [5]; 3.9% in test [6].

In the case of `CC(C)(C)c1ccc(C(=O)O)c(O)c1.CC(C)(C)c1ccc(C(=O)O)c(O)c1.[Cu]`, the growth inhibition in test [1] is 24.6%; in test [2] it was 15.1%; in test [3] it was 43.4%; in test [4] it was 47.6%; in test [5] it was 2.75%; in test [6] it was 37.1%.

With `COC1OC(C(C)O)C2OC(C)(C)OC12` (stereo unspecified), the growth inhibition in test [1] is 40.5%; in test [2], 29.1%; in test [3], 32.2%; in test [4] it was 1.5%; in test [5], 18.9%; in test [6], 13.3%.

For the molecule `Cc1nn(C23CC4CC(CC(C4)C2)C3)c(C(Cl)Cl)c1Cl`, the growth inhibition was -4.4% in test [1]; -7.95% in test [2]; 2.7% in test [3]; -8.75% in test [4]; 2.05% in test [5]; 4.7% in test [6].

`Cc1ccc(C(C)[N+](=O)[O-])cc1` (stereo unspecified): the growth inhibition in test [1] was 13.2%; in test [2], 18.1%; in test [3], 18.4%; in test [4], -13.7%; in test [5], 0.45%; in test [6] it was 18.2%.

As for `O=C(NC(Cc1ccccc1)C(=O)NNc1ccccc1Cl)OCc1ccccc1` (stereo unspecified), the growth inhibition is 92.4% (active) in test [1]; 86.3% (active) in test [2]; 94.7% (active) in test [3]; 55.5% in test [4]; 80% (active) in test [5]; 89.5% (active) in test [6].

Take `CC([C@H](c1ccccc1)C1CCC(C(N)=O)(N2CCOCC2)C1)[N+](=O)[O-]` (stereo partly specified): the growth inhibition in test [1] was 5.8%; in test [2] it was 7.9%; in test [3] it was 12.3%; in test [4], 39.1%; in test [5], 4.45%; in test [6], 9.85%.
